Values joined by “and” are separate entries in the source; they are usually repeats but may differ in a detail not shown here. Equal values may be shown once. The whole screen tested about 6,400 compounds, of which about 610 (9.5%) were called active. No stated cut-off is given here; in the data, active means activity change below about -70%; inconclusive means no clear call, values can overlap the other calls; inactive means above that. The sample as a whole holds a higher share of actives than the screen did. A structure can be active in one record and inactive in another.
test: Toxoplasma gondii ME49Luc growth in HeLa cells, luciferase, no IFN-y, primary screen (AID 1259421); conditions: T. gondii ME49Luc in HeLa, 72 h, stronger effect = lower value, concentration not given here

SMILES	activity change, negative = inhibition
CCC(=O)O[C@@]1(C(=O)CCl)[C@@H](C)C[C@H]2[C@@H]3C[C@H](F)C4=CC(=O)C=C[C@]4(C)[C@]3(F)[C@H](O)C[C@@]21C	6.07% (inactive)
COC(=O)Nc1nc2ccc(S(=O)c3ccccc3)cc2[nH]1 (stereo unspecified)	1.33% (inactive) and 7.44% (inactive) and -54.7% (inactive)
Cc1[nH]c(=O)c(C#N)cc1-c1ccc2nccn2c1	24.3% (inactive) and 0.856% (inactive)
FC(F)(F)c1ccccc1-n1ccnc1	-1.27% (inactive)
COC(=O)C1=C(C)NC(C)=C(C(=O)OCCCN2CCC(c3ccccc3)(c3ccccc3)CC2)[C@@H]1c1cccc([N+](=O)[O-])c1	-76.4% (active) and -90.4% (active)
Cc1ccc([N+](=O)[O-])cc1S(=O)(=O)N(C)C	16.2% (inactive) and 6.9% (inactive)
O=c1cc[nH]c(=O)[nH]1	14.2% (inactive)
Nc1nccc2c1ncn2[C@@H]1O[C@H](CO)C(O)C1O (stereo partly specified)	-4.71% (inactive)
CC(C)n1nnc2cc(C(=O)O)ccc21	9.2% (inactive) and 12.9% (inactive)
COC(=O)C[C@H]1C(C)(C)C(=O)[C@@H]2CC3=C(CC[C@]4(C)C3=CC(=O)O[C@H]4c3ccoc3)[C@@]1(C)C2=O	16.4% (inactive)
Nc1ncnc2c1ncn2C1O[C@H](COP(=O)(O)O)[C@@H](O)[C@H]1O (stereo partly specified)	13.1% (inactive)
c1cc(-c2cnn3cc(-c4ccc(OCCN5CCCCC5)cc4)cnc23)ccn1	-69.4% (inactive)
Cc1ccc(-c2cc(C(F)(F)F)nn2-c2ccc(S(N)(=O)=O)cc2)cc1	17% (inactive) and 0.0196% (inactive)
CSCC1CN(/N=C/c2ccc([N+](=O)[O-])o2)C(=O)O1 (stereo unspecified)	3.31% (inactive)
CN1CCN(C(=O)C2C3CCC(O3)C2C(=O)O)CC1 (stereo unspecified)	3.27% (inactive)
CCC(=O)OCC(=O)[C@@]1(OC(=O)CC)[C@@H](C)C[C@H]2[C@@H]3CCC4=CC(=O)C=C[C@]4(C)[C@@]3(Cl)[C@@H](O)C[C@@]21C	-74.6% (active) and -1.83% (inactive)
CCN(CC)c1ccc(/C=N/NC(=O)c2ccc(O)cc2)cc1	29.5% (inactive) and 44.8% (inactive)
CCCCCCCCCCCC1C(=O)C(=O)CC(=O)C1=O	-89.4% (active) and -2.92% (inactive)
O=Nc1c(-c2c(O)[nH]c3ccccc23)[nH]c2ccccc12	-74.5% (active)
CC(C)(C)CC(C)(C)c1ccc(OCCOCC[N+](C)(C)Cc2ccccc2)cc1	-84.1% (active) and 4.83% (inactive)
COc1cc(SC)ccc1-c1nc2ccncc2[nH]1	-3.26% (inactive)

SMILES	activity change, negative = inhibition
O=C(O)C1/C(=C\CO)OC2CC(=O)N21 (stereo unspecified)	6.21% (inactive)
O=C(Nc1c(-c2cccs2)nc2ccccn12)c1ccc(Cl)cc1	6.95% (inactive)
CC(=O)N(C)C1(c2ccccc2)CCN(CCC[C@]2(c3ccc(Cl)c(Cl)c3)CCCN(C(=O)c3ccccc3)C2)CC1	-7.4% (inactive)
O=C(Nc1cc(Cl)cc(Cl)c1O)c1c(O)c(Cl)cc(Cl)c1Cl	1.68% (inactive)
CCN1CCN(Cc2ccc(Nc3ncc(F)c(-c4cc(F)c5nc(C)n(C(C)C)c5c4)n3)nc2)CC1	-82.7% (active)
CC(CSC(=O)c1ccccc1)C(=O)N1C[C@@H](Sc2ccccc2)C[C@H]1C(=O)O (stereo partly specified)	5.4% (inactive)
OCC1OC(n2cnc3c(NC4CCCC4)nc(Cl)nc32)C(O)C1O (stereo unspecified)	-5.92% (inactive)
CC(/C=C/C(=O)NO)=C\[C@@H](C)C(=O)c1ccc(N(C)C)cc1	-69.6% (inactive)
CN(C)CC/C=C1/c2ccccc2COc2ccccc21	-63.2% (inactive) and 23.5% (inactive) and 10.1% (inactive)
Cc1cc(NC(=O)Nc2ccc(N(C)C)cc2)c2cc(F)cc(F)c2n1	31.3% (inactive)
CC(=O)c1cc([N+](=O)[O-])c(Sc2ccc(F)cc2F)s1	-85.3% (active)
Nc1nc(=O)n([C@@H]2O[C@H](CO)[C@@H](O)[C@@H]2F)cc1I	9.84% (inactive)
N[C@@H]1CCCCN(c2c(F)cc3c(=O)c(C(=O)O)cn(C4CC4)c3c2Cl)C1	4.72% (inactive)
CC(C)c1ccc2c(c1)CCC1C(C)(C(N)=O)CCCC21C (stereo unspecified)	39.8% (inactive)
CN[C@H](C(=O)N[C@H](C(=O)N(C)[C@H](/C=C(\C)C(=O)O)C(C)C)C(C)(C)C)C(C)(C)c1ccccc1	-73.6% (active)
N#C/C(=C\c1ccc(O)c(O)c1)C(=O)Nc1ccccc1	10% (inactive) and 2.22% (inactive)
COc1ccccc1OC(=O)C(C)c1ccc(CC(C)C)cc1 (stereo unspecified)	-39.2% (inactive)
O=C(Nc1cccc2c(=O)cc(-c3nn[nH]n3)oc12)c1ccc(OCCCCc2ccccc2)cc1	3.35% (inactive) and 13.6% (inactive)
NC(Cc1ccc(O)cc1)C(=O)O (stereo unspecified)	3.44% (inactive)
C[C@@H](Oc1cc(-c2cnn(C3CCNCC3)c2)cnc1N)c1c(Cl)ccc(F)c1Cl	-43.1% (inactive) and -79.1% (active)
Cc1cc2nc3c(=O)[nH]c(=O)nc-3n(C)c2cc1C=O	9.97% (inactive) and 10.7% (inactive)

SMILES	activity change, negative = inhibition
Cl/C(=C/n1cncn1)c1ccc(Cl)cc1Cl	-5.43% (inactive)
CC(=O)[C@@]1(O)CCC2C3C[C@H](C)C4=CC(=O)C=CC4(C)[C@@]3(F)[C@@H](O)C[C@@]21C (stereo partly specified)	10% (inactive) and 7.34% (inactive)
COc1ccc(/C=C\c2cc(OC)c(OC)c(OC)c2)cc1OP(=O)(O)O	-67.2% (inactive)
CNc1cc2ncnc(Nc3cccc(Br)c3)c2cc1N	-8.12% (inactive)
Cc1cnc(Nc2ccc(OCCN3CCCC3)cc2)nc1Nc1cccc(S(=O)(=O)NC(C)(C)C)c1	-95.9% (active)
CC(=O)OC[C@H]1O[C@@H](n2ccc(=O)[nH]c2=O)[C@H](OC(C)=O)[C@@H]1OC(C)=O	8.3% (inactive)
CCc1nc(C)ccc1O	-11.9% (inactive)
CN(C)CC/C=C1\c2ccccc2Sc2ccc(Cl)cc21	-58.2% (inactive)
COC(=O)C[C@H]1C(C)(C)[C@@H](O)[C@@H]2CC3=C4CC(O)O[C@@H](c5ccoc5)[C@]4(C)CCC3[C@@]1(C)C2=O (stereo partly specified)	-4.18% (inactive)
CC(Cc1ccccc1)(NC(=O)CN)c1ccccc1 (stereo unspecified)	-47.2% (inactive) and 8.98% (inactive)
COC(=O)c1csc(C(=O)c2c[nH]c3ccccc23)n1	5.76% (inactive)
CC(C)Cc1sc(N)nc1-c1ccc(P(=O)(O)O)o1	7.23% (inactive)
C[C@]12CCC3c4ccc(OS(=O)(=O)O)cc4CCC3C1CC[C@H]2O (stereo partly specified)	-7.66% (inactive)
O=C(/C=C/c1ccc(O)c(O)c1)OC(Cc1ccc(O)c(O)c1)C(=O)O (stereo unspecified)	2.52% (inactive)
c1ccc(CN2CCC3(CCc4ccccc43)CC2)cc1	16.7% (inactive) and 4.6% (inactive)
N[C@@H]1CCN(O)C1=O	15% (inactive)
COc1cc(S(C)=O)ccc1-c1nc2ncccc2[nH]1 (stereo unspecified)	-7.2% (inactive) and 19.1% (inactive)
COc1ccc(-c2cc(=O)c3c(O)cc(O)cc3o2)cc1	127% (inactive)
CC(=O)NC1[C@@H](O)OC(CO)[C@@H](O)[C@H]1O (stereo partly specified)	16% (inactive)
COc1cc(CCC(C)=O)ccc1O	7.65% (inactive)
Cn1ncc(Cl)c1-c1cc(C(=O)N[C@H](CN)Cc2cccc(F)c2)sc1Cl	-49.2% (inactive)

SMILES	activity change, negative = inhibition
CC(C)C1C(=O)N(S(C)(=O)=O)[C@@H]2CCN(C(=O)/C=C/CN3CCCCC3)[C@@H]12 (stereo partly specified)	12% (inactive)
N#Cc1ccc(NCCNCC(=O)N2CCC[C@H]2C#N)nc1	-0.604% (inactive)
COc1ccc2cc1Oc1cc3c(cc1OC)CC[N+](C)(C)[C@H]3Cc1ccc(cc1)Oc1c(OC)c(OC)cc3c1[C@@H](C2)[N+](C)(C)CC3	18.6% (inactive)
COC1=CC(=O)C(=O)C/C1=C\C=C\c1ccccc1	-4.53% (inactive)
CC1(C)CC[C@]2(C(=O)O)CC[C@]3(C)C(=CC[C@@H]4[C@@]5(C)CC[C@H](O)C(C)(C)[C@@H]5CC[C@]43C)[C@@H]2C1	-38.2% (inactive) and 16.6% (inactive)
O=Cc1ccc(CO)o1	3.95% (inactive)
S=c1nc[nH]c2[nH]ncc12	-6.21% (inactive)
c1ccc(C(NCc2cccnc2)(c2ccccc2)c2ccccc2)cc1	3.97% (inactive) and 35.4% (inactive)
CCC(=O)N1CCN(c2ccc(-n3c(=O)ccc4cnc5ccc(-c6cnc7ccccc7c6)cc5c43)cc2C(F)(F)F)CC1	-56% (inactive)
O=C(O)c1cc2cccc([N+](=O)[O-])c2[nH]1	8.58% (inactive)
CC(C)[C@H](CO)Nc1nc(Nc2cccc(Cl)c2)c2ncn(C(C)C)c2n1	-86% (active) and -72.5% (active)
O=S1(=O)N[C@H]2CCCN2c2ccccc21	1.4% (inactive)
CN(C)C(=O)COC(=O)Cc1ccc(OC(=O)c2ccc(N=C(N)N)cc2)cc1	0.553% (inactive)
COc1ccc2c(c1)c(C1=C(c3c[nH]c4ccccc34)C(=O)NC1=O)cn2CCCN(C)C	-36.9% (inactive)
COc1cc([C@@H]2c3cc4c(cc3C(O[C@@H]3O[C@@H]5CO[C@@H](c6cccs6)OC5[C@H](O)[C@H]3O)C3COC(=O)[C@@H]32)OCO4)cc(OC)c1O (stereo partly specified)	-79.4% (active)
C[C@@H]1O[C@@H](Oc2c(-c3cc(O)c(O)c(O)c3)oc3cc(O)cc(O)c3c2=O)[C@@H](O)[C@H](O)[C@H]1O	8.81% (inactive)
O=C(O)CC(=O)C(=O)O	21.8% (inactive)
O=C(Nc1ccncc1)c1cc([N+](=O)[O-])ccc1Cl	-81.1% (active) and -86.9% (active)
